Several values for one entry are separate records, joined by “and”; a condition that tells them apart may be missing. Equal entries are not always repeated. Compounds without any hit were thinned out: in the full panel of roughly 79,000, 15% have a hit. Activity calls are given as the source filed them. Cut-off read from the data, not from the text of the source: active = growth inhibition above about 70%; inactive = the rest.
Legend:
[1] = NCI Yeast Anticancer Drug Screen. Data for the rad50 strain (AID 155);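 note: 0% = growth of vehicle-only cultures of the same strain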; details: S. cerevisiae rad50 strain growth inhibition; at 50.0 µM; stronger effect = higher value
In short: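 Yeast carrying a defined DNA repair defect were exposed to test compounds, and growth was compared with vehicle-treated controls to give percent inhibition.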

[2] = NCI Yeast Anticancer Drug Screen. Data for the mec2-1 strain (AID 157); details: S. cerevisiae mec2-1 strain, at 50.0 µM, stronger effect = higher value
In short: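 mec2-1 yeast strain, carrying an alteration in DNA damage repair or cell cycle control, was exposed to compounds; growth inhibition was measured relative to vehicle-treated controls.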

[3] = NCI Yeast Anticancer Drug Screen. Data for the sgs1 mgt1 strain (AID 161);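 note: 0% = growth of cultures given vehicle only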; details: S. cerevisiae sgs1 mgt1 strain, at 50.0 µM, stronger effect = higher value
In short: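 Growth of a repair-deficient yeast mutant was monitored after compound treatment and expressed as inhibition relative to vehicle-treated cultures.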

[4] = NCI Yeast Anticancer Drug Screen. Data for the cln2 rad14 strain (AID 165);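 note: 0% = growth equal to vehicle treated cultures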; details: S. cerevisiae cln2 rad14 strain, at 50.0 µM, stronger effect = higher value
In short: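 Yeast carrying cln2 and rad14 alterations (cell cycle control and DNA damage repair) were exposed to compounds. Growth inhibition was measured against vehicle-treated controls.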

[5] = NCI Yeast Anticancer Drug Screen. Data for the bub3 strain (AID 167); details: S. cerevisiae bub3 mutant strain, at 50.0 µM, stronger effect = higher value
In short: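 Compounds were applied to a genetically altered yeast strain carrying a cell-cycle control defect. Growth inhibition was scored against vehicle-treated controls.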

[6] = NCI Yeast Anticancer Drug Screen. Data for the mlh1 rad18 strain (AID 175); details: S. cerevisiae mlh1 rad18 strain growth inhibition; at 50.0 µM; stronger effect = higher value
In short: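 Growth inhibition of the yeast strain was measured after compound exposure and expressed relative to vehicle-treated controls. The strain carries defined defects in DNA damage repair.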

Measured: growth inhibition

CC(C)C(=O)/C=C/c1ccccc1
inactive: [1] 11.1% and 21.2% | [2] -2.4% and -2.75% | [3] 10% and -5.25% | [4] 18.2% and -12.6% | [5] 7.7% and -3.95% | [6] 17.8% and 8%

c1ccc(C(c2ccccc2)N2CCCC2)cc1
inactive: [1] -4.05% and 7.15% | [2] -14.7% and 10.8% | [3] -5.7% and 4.6% | [4] 41.1% and -0.2% | [5] 2.25% and 3.7% | [6] 25.9% and -7%

O=C(/C(=N/N(C(=O)c1ccccc1)c1ccccc1)c1ccccc1)c1ccccc1
inactive: [1] 29.4% and 22.2% | [2] 5.2% and -1.9% | [3] 19% and 16.8% | [4] -12.4% and 16.6% | [5] -3.85% and -6.05% | [6] 8.65% and 26.4%

Nc1c(O)nc[nH]c1=O
inactive: [1] 3.5% and -8.25% | [2] -5.15% and -3.15% | [3] -9% and -8.55% | [4] -1.55% and -39.1% | [5] 4.8% and -10.2% | [6] -16.6% and -8.95%

Nc1ccc(CCc2ccc(N)cc2)cc1
inactive: [1] 2.95% and -24.4% | [2] -6.85% and -19.4% | [3] -34.4% and -18.4% | [4] -48.5% and -20.8% | [5] 7.35% and -18.9% | [6] 12.2% and -8.65%

Cc1ccc(C)c(NC(=O)CC2Sc3ccccc3NC2=O)c1 (stereo not given)
inactive: [1] -0.4% and -7.3% | [2] -25.8% and -19.4% | [3] 8.4% and -28.5% | [4] 21.9% and 8.45% | [5] 26.3% and 10.3% | [6] -5.05% and -88%

Cc1cn(C2CC(CCCO)C(CO)O2)c(=O)[nH]c1=O (stereo not given)
inactive: [1] -6.5% and -9.9% | [2] -7% and -5.25% | [3] 6.7% and 2.7% | [4] -2.8% and 16.1% | [5] 2.3% and 0.3% | [6] 5.35% and 0.6%

C/C=C(\C)c1cc(=O)c2c(C)cc3c(c2o1)C(=O)c1c(O)c(C2CC(C)(N(C)C)C(O)C(C)O2)cc(C2CC(N(C)C)C(O)C(C)O2)c1C3=O (stereo not given)
inactive: [1] 1.95% and 21.3% | [2] -16% and 10.7% | [3] 14.6% and 17.4% | [4] 3.4% and 25.8% | [5] 8.2% and 9.4% | [6] -5.8% and 10.2%

CC1(C)Cc2[nH]c3ccccc3c2C(C)(C)N1
inactive: [1] -35% and 6.55% | [2] -16.4% and 23.3% | [3] -6.35% and 14.5% | [4] -64% and -6.15% | [5] -4.5% and 12.5% | [6] 3.8% and 10.5%

N#CC(c1ccc([N+](=O)[O-])cc1)C(CC(=O)c1ccccc1)c1ccccc1 (stereo not given)
inactive: [1] -1.3% and -14.2% | [2] -3% and -14.6% | [3] -15.2% and -17.2% | [4] -28.3% and -46.9% | [5] 37.8% and 12.6% | [6] 36.5% and 14.3%

CCN(CC)C(=O)N1CCN(C)CC1
inactive: [1] 26.1% and -15.6% | [2] -26.9% and -4.6% | [3] 1.4% and -3.65% | [4] -41.1% and 5.8% | [5] -1.1% and 9.7% | [6] 15.2% and -8%

O=C(CCc1ccccc1)CCc1ccccc1
inactive: [1] -28.6% and 33.6% | [2] -4.3% and 4.85% | [3] 28.8% and 7.55% | [4] -30.9% and 27.6% | [5] 0.55% and 35.2% | [6] -20.4% and 26.6%

Cc1nc2ccc(Br)cc2c(=O)n1-c1ccc(NC2OC(CO)C(O)C(O)C2O)cc1 (stereo not given)
inactive: [1] 49.9% and -0.75% | [2] 36.6% and -23.4% | [3] -33.1% and 0.7% | [4] -3.65% and -35.2% | [5] -49.1% and -7.65% | [6] -60.5% and -10.8%

O=c1[nH]c(F)nc2c1ncn2C1OC(CO)C(O)C1O (stereo not given)
inactive: [1] -9.5% and -20.3% | [2] -5% and -12.8% | [3] -5.7% and -20.9% | [4] -16.4% and 8.4% | [5] 8.75% and -10.6% | [6] -21.2% and 6%

OC1Cc2ccccc2CC1O (stereo not given)
inactive: [1] -20.1% and -35.1% | [2] -41.4% and -39.9% | [3] -36.5% and -12.3% | [4] -19.6% and -1.5% | [5] -26.1% and -8.8% | [6] -5.8% and -14.7%

CN(C)c1ccc(/C=C2\c3ccccc3-c3ccc([N+](=O)[O-])cc32)cc1
inactive: [1] 20.9% and 6.65% | [2] -9.8% and -6.75% | [3] -21.1% and -11% | [4] -27.2% and -8.2% | [5] -19.6% and 4.45% | [6] -4.35% and 8%

OC1C2COC(O2)C(O)C1O (stereo not given)
inactive: [1] -0.4% and -29.9% | [2] -5.45% and -7.65% | [3] 7.4% and -6.7% | [4] -16.2% and -35% | [5] -1.5% and 5.9% | [6] 7.05% and -18.7%

Cc1ccc(S(=O)(=O)Oc2cc(N)c3c(n2)CCC3)cc1
inactive: [1] -4.7% and 5.5% | [2] -13.6% and -7.8% | [3] 7.8% and -23.3% | [4] -48.2% and 6.55% | [5] -16.2% and -0.65% | [6] -3.45% and 0.5%

COC(=O)C(C)(C)O
inactive: [1] -1.2% and 20.4% | [2] 8.2% and -28.9% | [3] -4.15% and -12% | [4] -26.9% and -75.2% | [5] 1.95% and -19.1% | [6] 3.1% and 1.55%

CC1(C)Nc2ccccc2C(c2ccccc2)=NC1=O
inactive: [1] -2.7% and 4.8% | [2] -17.1% and -15.2% | [3] -7% and 0.85% | [4] -5.75% and -0.25% | [5] -4.7% and -4.6% | [6] 12.7% and 13.3%
